MPTP inh: permeability transition pore inhibition; inhibition, % at 10 µM; isolated mouse mitochondria, Ca2+ swelling absorbance, 30 min; 360,000 compounds, 1.4% hits;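 active means inhibition of 50% or more, scaled per plate between neutral and stimulator controls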
aDG glyco act: alpha-DG glycosylation activation | Pro5-aDG cells, alpha-DG glycosylation AlphaScreen (IIH6); 0% Pro5, 100% B10-LARGE cell signal | AID 624168 | activation, % at 10 µM | 360,000 compounds, 0.22% hits;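 active means activation of at least 8% versus controls, or a plate z-score of at least 8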;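 further: Pro5 are CHO cells carrying HIG-tagged alpha-DG that lacks glycosylation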
SUMO Mot1 rescue: blocks SUMOylation pathway, rescuing yeast Mot1-301 growth; S. cerevisiae Mot1-301 growth rescue, ATP luminescence, 38.5C; percent above DMSO median, 100 means doubled; growth rescue, % at 18.8 µM; 320,000 compounds, 1% hits;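 active means every valid replicate shows activation above 250% relative to neutral control wells; inactive means the rest, any valid replicate at or below 250%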
CR mimetic SO: yeast age-related superoxide inhibition as caloric restriction mimetic; superoxide response (% of plate mean), % at 10 µM; S. cerevisiae aged cells, superoxide DHE fluorescence; hits give low values; 330,000 compounds, 0.18% hits; AID 2690;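 active means superoxide response under a set limit, about three screen SD below normal, cut at about 65% in these data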;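 further: yeast aged for seven days with compound at 30 °C before DHE staining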
Cardio protect: myocardial damage modulation in H9c2 cells. H9c2 cardiomyocytes, H2O2 injury protection, ATPLite, 2 h. protection from H2O2 cell death, % at 20 µM. 360,000 compounds, 0.63% hits. AID 588492;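 active means compounds giving at least 50% protection of heart cells from peroxide-induced death in the single-dose screen, raw or plate-pattern-corrected value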
FAS TE block: inhibitors of human fatty acid synthase thioesterase domain. P49327. recombinant FAS-TE, OMFH fluorogenic substrate, fluorescence endpoint. inhibition, % at 15 µM. 360,000 compounds, 0.67% hits. AID 602261;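 active means compounds whose normalised, plate-corrected inhibition of enzyme fluorescence in the single-dose primary screen is 50% or more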
MPTP counter: Rhodamine 123 counter-screen of mitochondrial pore hits; shares compounds with MPTP inh; isolated mitochondria, membrane potential, Rhodamine 123 fluorescence; inhibition, % at 10 µM; 5,000 compounds, 78% hits; in the data active means inhibition above about 22%
MPTP abs DR: MPTP inhibition, dose response swelling confirmation; shares compounds with MPTP inh; isolated mitochondria swelling, absorbance; IC50, µM; 780 compounds, 58% hits; in the data active means IC50 below about 20 µM
MPTP counter DR: active in counter-screen for permeability transition pore inhibitors; shares compounds with MPTP inh; isolated mitochondria counterscreen, fluorescence read-out; IC50, µM; 780 compounds, 49% hits; AID 651564; in the data active means IC50 below about 80 µM
Large screens that a line does not name were inactive (follow-up assays come after a bar, where shown). The list is not random: actives were taken first. Their share in the collection is about 3.8%.

COc1ccc(C(=O)Nc2ccc(C(=O)c3ccccc3)cc2)cc1	MPTP inh 62.4 | MPTP counter 41.0
Cc1cc(C(F)(F)F)c(C#N)c(SCC(=O)Nc2nc3ccccc3s2)n1	MPTP inh 63.2 | MPTP counter 74.0
O=C(Nc1nnc(-c2ccccc2Cl)o1)c1nc2ccccc2s1	MPTP inh 95.9 | MPTP counter inactive
CC1(C(=O)NS(=O)(=O)c2cccc(F)c2)CCN1C(=O)c1cccc(F)c1 (stereo not given)	none (no result: SUMO Mot1 rescue, CR mimetic SO)
COc1cc(C(=O)OCCc2cc3ccccc3c(=O)o2)cc(OC)c1OC	none
O=C(NCC1CCCO1)C1CCN(C2CCN(CCCC3CCCC3)CC2)CC1 (stereo not given)	none
Cc1ccc(C(C)C)c(OCC(=O)NN2C(=O)c3ccccc3C2=O)c1	none
CCc1cccc(NC(=O)Nc2cccs2)c1	MPTP inh 79 | MPTP counter 99
COc1ccc(/C=N/NC(=O)c2nc(-c3ccccc3)cc(-c3ccccc3)n2)cc1OC	none
Cc1nc(SCC(=O)Nc2nc3ccccc3s2)c(C#N)c(C)c1C	none
COc1ccc(S(=O)(=O)N2CCC3CC2c2cc(N4CCOCC4)ccc23)cc1 (stereo not given)	none (no result: SUMO Mot1 rescue, CR mimetic SO)
Cn1nc(C(F)(F)F)c(-c2ccc(Br)cc2)c1NC(=O)Nc1ccc(F)cc1F	MPTP inh 76.5 | MPTP counter 84.2
O=C(Nc1cccs1)Nc1c(F)c(F)cc(F)c1F	none
C/C(O)=C(/C#N)c1nc2ccccc2[nH]1	none
O=C(N/N=C/c1cc([N+](=O)[O-])ccc1O)C12CC3CC(CC(C3)C1)C2	MPTP inh 78.3 | MPTP counter 53.9
CCOC(=O)Cn1c(=N)n(CCOc2ccc(Br)cc2)c2ccccc21	none
Cc1cc(OCC(=O)Nc2ccncc2)ccc1Cl	MPTP inh 98.2 | MPTP counter 88.2
CCn1nc(C)cc1C(=O)N1CCCC(Nc2ccc(C(C)C)cc2)C1 (stereo not given)	none (no result: SUMO Mot1 rescue, CR mimetic SO)
CC1CC(C)(C)OC(c2ccc(C(C)C)cc2)O1 (stereo not given)	none (no result: SUMO Mot1 rescue, CR mimetic SO)
CSc1ccccc1NC(=O)CN(Cc1ccc(Cl)cc1)S(C)(=O)=O	none
CCOc1nc2c(c(-c3cccs3)c1C#N)Cc1ccccc1-2	none
O=C(CNc1ccc(C(F)(F)F)cc1)Nc1cccc(S(=O)(=O)N2CCCCC2)c1	MPTP inh 65.6 (no result: SUMO Mot1 rescue, CR mimetic SO) | MPTP counter 90.0
CCc1ccc(C(C(=O)NCc2ccc(F)cc2)N(C(=O)c2csnn2)C2CC2)cc1 (stereo not given)	none
COc1cccc(CC(=O)Nc2ccc(S(=O)(=O)Nc3nc(C)cc(C)n3)cc2)c1	none
CCCC(=O)N1CCC1(C)C(=O)NS(=O)(=O)c1cccc(C)c1 (stereo not given)	none (no result: SUMO Mot1 rescue, CR mimetic SO)
N#Cc1cccc(C#N)c1Oc1ccc(S(=O)(=O)Nc2ccc(Cl)cc2)cc1	MPTP inh 77 | MPTP counter 45
Cc1cc(C)c(NS(=O)(=O)c2ccccc2)c(C)n1	none (no result: SUMO Mot1 rescue, CR mimetic SO)
COc1ccc(NC(=O)Cc2cccc(F)c2)cc1S(=O)(=O)Nc1ccccc1Cl	MPTP inh 52 | MPTP counter 70
Cc1cc(N2CCCC2=O)cc(C)c1S(=O)(=O)NCCOc1ccc(C(C)(C)C)cc1	MPTP inh 104.6, aDG glyco act 11.2 | MPTP counter 98.6
CCCCCCCCCCS(=O)(=O)N/N=C/c1ccc([N+](=O)[O-])cc1	MPTP inh 85 | MPTP counter 62
Cc1ccc(OCCCCNC2CCCC(C)C2C)c(C)c1 (stereo not given)	MPTP inh 59.9 | MPTP counter inactive
O=C(Nc1ccc(OC(F)(F)F)cc1)Nc1cccnc1	none
O=C(Nc1ccc(Cl)cc1)Nc1cnccn1	MPTP inh 53 | MPTP counter 70
CCN(CC)CCn1c(=N)n(CC(O)COc2cccc(C)c2)c2ccccc21 (stereo not given)	MPTP inh 71 | MPTP counter inactive | MPTP abs DR 4.5 | MPTP counter DR 66
CC(=O)Nc1cc(-c2cccc(N)c2)cn2c(-c3ccc(C(C)=O)cc3)cnc12	none (no result: SUMO Mot1 rescue, CR mimetic SO)
O=C(NNC(=O)c1ccncc1)Nc1ccc(Br)cc1	MPTP inh 87 (no result: SUMO Mot1 rescue, CR mimetic SO) | MPTP counter 102
Cc1ccc(CSCCNC(=O)/C=C/c2ccccc2Cl)cc1	none
c1ccc(N2CCN(c3nc4ccccc4n4cnnc34)CC2)cc1	none
CCOC(=O)/C=C/[C@H]1CC2(CCO1)SCCCS2	none
CCN(CC)CCCN=Cc1c(O)n(Cc2ccccc2)c(=O)c2ccccc12	MPTP inh 78.6 | MPTP counter inactive | MPTP abs DR 11.8 | MPTP counter DR inactive
Cc1nn(CC(=O)NC(=O)c2ccccc2)c(C)c1[N+](=O)[O-]	none
COc1ccc(C(=O)N/C(=C/c2ccc(Cl)cc2)C(=O)NCc2ccncc2)cc1	none
COc1ccccc1NS(=O)(=O)c1cc(NC(=O)c2ccc(Cl)nc2)ccc1Cl	MPTP inh 56 | MPTP counter 72
Clc1ccc(-c2nnc(CSc3nnc(-c4cccs4)n3Cc3ccccc3)o2)cc1	MPTP inh 91.5 | MPTP counter 89.1
CCCCc1ccc(NC(=S)NCc2ccc(OC)cc2)cc1	MPTP inh 56.8 | MPTP counter 75.3
CC(C)CSC1=NSC2=NC(=O)/C(=C\c3coc4ccccc4c3=O)C(=N)N12	MPTP inh 89 | MPTP counter 61
CCN(CC)S(=O)(=O)c1cc(NC(=O)CNc2cccc(S(=O)(=O)N3CCCC3)c2)ccc1C	MPTP inh 53.7 | MPTP counter 95.2
CCCc1c(NC(=O)Nc2ccc(Cl)cc2Cl)cnn1-c1ccccc1	MPTP inh 83 | MPTP counter 76
CCCNC(=O)c1ccccc1NC(=O)C1=CSCCO1	none
CCCn1c(/C=N/Nc2nc3ccccc3[nH]2)nc2ccccc21	MPTP inh 89.9 (no result: SUMO Mot1 rescue, CR mimetic SO) | MPTP counter 80.8

Screens as filed in PubChem BioAssay.
